In PubChem BioAssay AID1852 (Sanford-Burnham Center for Chemical Genomics, 2009):
About 1,100 (44%) of roughly 2,500 compounds were called active.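 How the source made its calls: active means inhibition above 50% at 4 µM in the single-point screen; inactive means inhibition of 50% or less.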 The set was probably picked from earlier hits. The list shows a part of the results.

Experiment: TNF-a-driven NF-kB reporter inhibitors, primary screen, selectivity assay for NOD1/NOD2 signaling inhibitor project, cell-based, HEK293T NF-kB-Luc, luminescence (AID 1852)
Conditions: TNF-a induced, 14 h, at 4 µM, stronger effect = higher value

inhibition, inactive:
O=C1ON=C(c2ccc(Cl)cc2)/C1=C/c1ccc(O)cc1 29.2%, Cc1ccc2c(c1)CCCN2S(=O)(=O)c1cccc(C(=O)Nc2ccccc2C(=O)O)c1 5.4%, O=C(Nc1ccc(N2CCN(C(=O)c3ccccc3)CC2)cc1)c1ccc([N+](=O)[O-])o1 25.2%, Cc1cccc(C(=O)Nc2scc(CC(C)C)c2C(=O)O)c1 -33.5%, Cc1nc(SCCC(=O)O)c2cc(-c3ccccc3)sc2n1 48.4%, O=C(C(Cl)Cl)N1c2ccccc2OCC1c1ccccc1 (stereo unspecified) 37.8%, Cc1nc([N+](=O)[O-])c(Sc2nc3ccc([N+](=O)[O-])cc3[nH]2)n1Cc1ccccc1 38%, Cc1ccc(C(=O)N2CCN(c3ccc(F)cc3)CC2)cc1S(=O)(=O)N1CCCCC1 43.8%, Cc1nc2c(-c3ccc(F)cc3)cnn2c(N)c1-c1ccccc1 -226%, O=C(O)c1ccc(N/N=C/c2ccc(OC(=O)c3cccc(Cl)c3)cc2)cc1 -26.3%, COc1cc(C2CC(c3cccs3)=NN2C(=O)CCl)ccc1OC(F)F (stereo unspecified) 40.7%, Cc1ccc(Nc2nc3nonc3[nH]c2=O)cc1Cl -23%, COc1ccc(CN(C)S(=O)(=O)c2nnc(NC(=O)c3cccc(F)c3)s2)cc1 29.9%, Cn1cc(S(=O)(=O)N2CCc3ccccc32)cc1C(=O)Nc1ccc(Cl)cc1 24.7%, CC(=O)c1cccc(NS(=O)(=O)c2ccc(NC(=O)N3CCCCC3)cc2)c1 19.3%, Cn1c2ccccc2c(=O)c2c(=O)n(C3CCCCC3)c(-c3cccs3)nc21 23.4%, CCOC(=O)c1ccc(NC(=O)c2sc3nc(N4CCOCC4)c4c(c3c2N)CCCC4)cc1 -98.3%, COc1ccc(OC)c(S(=O)(=O)N2CCN(c3ccccc3OC)CC2)c1 5%, Cn1c(=O)c2c(nc(Oc3ccc4ccccc4c3)n2C)n(C)c1=O 40.5%, Cc1c(/C=N/NC(=O)c2ccccc2O)c2ccccn2c1C(=O)c1ccc(F)cc1 21.3%, O=C(O)COc1ccc(-c2nccc(-c3ccccn3)n2)cc1 43.3%, O=C(Nc1cccc(NC(=O)c2ccc(-c3cccc(Br)c3)o2)c1)c1ccco1 -15.4%, Cc1ccc2c(c1)-c1ncc(C(=O)c3cc(Br)ccc3O)cc1CO2 36.7%, COc1cc(/C=C/c2ccc3cccc(O)c3n2)cc(Cl)c1OC -19.5%, CCOC(=O)c1ccc(NC(=O)c2ccc(CN3CCc4ccccc4C3)cc2)cc1 46.3%, O=C(CSc1nnc2c(n1)[nH]c1ccccc12)NC1CCCCC1 47%, CCOC(=O)c1sc(N2C(=O)C(O)=C(C(=O)c3ccco3)C2c2cccc([N+](=O)[O-])c2)nc1C (stereo unspecified) 23.8%, O=C(Nc1nc2c(F)cc(F)cc2s1)c1ccc([N+](=O)[O-])o1 -4%, Cc1ccc(C)c(N2CCN(C(=S)Nc3ccc4nc(N5CCOCC5)cc(C)c4c3)CC2)c1 45.9%, Cc1cccc(NC(=O)CCNC(=O)c2ccc(Br)cc2)c1C -6.4%, Cn1nccc1C(=O)N1CCN(c2ccccc2F)CC1 -23.6%, O=C(/C(=C/c1cccc(Cl)c1)c1nc2ccccc2[nH]1)c1ccccc1 31.9%, COc1ccc(NS(=O)(=O)c2ccc(-c3coc(C)n3)cc2)cc1OC 47.8%, CCCOc1ccc(/C=N/NC(=S)Nc2ccccc2[N+](=O)[O-])c(O)c1 15.1%, O=C(Nc1ccc(N2CCCC2)c(Cl)c1)c1ccc([N+](=O)[O-])o1 -26.1%, Cc1ccc(-c2noc(CCCC(=O)NC3CCCCC3)n2)cc1 29.6%, COc1ccc(-n2nc3c(c2NC(=O)CCl)CSC3)cc1 -4.5%, CC1CCCN(c2ncnc3c2cnn3-c2ccc(Cl)cc2)C1 (stereo unspecified) 45.4%, O=C(Nc1ccc(F)cc1)Nc1ccc(N2CCCC2)c(S(=O)(=O)Nc2ccccc2Cl)c1 35.1%, Cc1nc2ccccc2c2oc(C(=O)NCC3COc4ccccc4O3)cc12 (stereo unspecified) 39.3%, CCOc1ccc(CCn2c(-c3ccco3)nc3ccccc3c2=O)cc1OCC -36.6%, CCCCc1cc(=O)oc2cc(O)cc(O)c12 21.4%, O=C(CCl)Nc1c2c(nn1-c1ccccc1)CSC2 -6.5%, COc1ccc(Cc2noc(CN3CCN(Cc4cccc(Cl)c4)CC3)n2)cc1OC 35.8%, COc1ccc(/C=C2\SC(=S)N(CCCC(=O)NNC(=O)c3ccccc3O)C2=O)cc1 35.4%, Cc1nc2ccc(NS(=O)(=O)c3ccc(C)c(C)c3)cc2s1 48.4%

inhibition, active:
COc1cccc(N2CCN(c3ncnc4c3cnn4-c3ccc(C)cc3C)CC2)c1 102%, Cc1ccc(C)c(S(=O)(=O)Nc2cc(SCC(=O)O)c(O)c3ccccc23)c1 105%, CCOc1ccc2nc(SCc3ccc(CC(=O)O)cc3)c(C#N)cc2c1 64.6%, O=C1CSc2ccc(C(=O)Nc3cccc(S(=O)(=O)Nc4ccc(Br)cc4)c3)cc2N1 63.4%, O=C(CCl)N1N=C(c2ccco2)CC1c1cccs1 (stereo unspecified) 56%, CCCc1nc2c(=O)n(C)c(=O)nc-2n(C)n1 105%, Cc1cc2nc(-c3ccc(SCc4ccccn4)nc3)[nH]c2cc1C 78.5%, COc1ccccc1-c1cc(C(F)(F)F)nc(S(=O)(=O)CCCC(=O)N2CCCCC2C)n1 (stereo unspecified) 66.8%, O=C(Nc1cccc(S(=O)(=O)N2CCCCC2)c1)c1ccccc1NS(=O)(=O)c1ccc(F)cc1 87%, COc1cccc(NC(=O)Nc2nc(-c3ccc(OC)c(OC)c3)cs2)c1 100%, O=C(NC(c1ccc(Cl)cc1)c1c(O)ccc2ccccc12)c1ccccc1 (stereo unspecified) 78.3%, O=C(N/N=C/c1ccccn1)c1cc(-c2ccccc2)nc2ccccc12 99.1%, Cc1ccc(-c2csc(NC3OC(=O)c4ccccc43)n2)cc1 (stereo unspecified) 74.1%, O=C(Cc1ccc(Cl)cc1Cl)Nc1ccncc1Cl 50%, O=C(Nc1nnc(-c2cccs2)o1)c1cccc(Oc2ccccc2)c1 103%, Cc1ccccc1-c1cc(C(=O)Nc2sc(C(=O)OC(C)C)c(C)c2C#N)c2ccccc2n1 94.3%, CCOc1ccc2c(c1)C(=NNC(=O)c1ccncc1)c1cc(OCC)ccc1-2 106%, N#Cc1c(NC(=O)CSc2ncn[nH]2)sc2c1CCCC2 53.4%, COc1ccc(NC(=O)CSc2ccc(-c3cccs3)nn2)c(OC)c1 72.8%, C/C(=N\NC(=O)c1nnn(-c2nonc2N)c1CN1CCc2ccccc21)c1ccccc1O 78.8%, C[n+]1c2n(c3ccccc31)N=C(c1cc(C(C)(C)C)c(O)c(C(C)(C)C)c1)CS2 82.3%, Clc1ccccc1C1=Nn2c(nnc2-c2ccncc2)SC1 84.4%, O=C(Nc1nnc(-c2ccc3c(c2)CCCC3)o1)c1ccc(Cl)cc1Cl 101%, COCCn1c(C)cc(C(=O)COc2ccc(C)nc2[N+](=O)[O-])c1C 79.2%, CC[C@@]1(O)C(=O)OCc2c1cc1n(c2=O)Cc2cc3c(N)cccc3nc2-1 88.3%, Cc1nc2sc(C(N)=O)c(N)c2c2c1CCCC2 92.8%, Cc1ccc(-c2c3c(nc4sc(C(N)=O)c(N)c24)CCC3)cc1 82.9%, Cc1ccc(C(=O)N2CCN(c3ccc(NC(=O)c4ccc5c(c4)OCCO5)cc3)CC2)cc1 84.2%, O=C(COc1ccc(Br)cc1Cl)NC(=S)N1CCc2ccccc21 104%, Cc1nnc(SCC(=O)N2CCC(c3noc4ccc(F)cc34)CC2)s1 84.5%, O=S(=O)(/C(=C/c1ccc(C(F)(F)F)cc1)c1nc2ccccc2[nH]1)c1ccccc1 72.8%, CC(C)(C)C1C/C(=C/c2ccccn2)C(=O)/C(=C/c2ccccn2)C1 (stereo unspecified) 103%, Cc1ccc(C(=O)Nc2ccccc2C(=O)O)cc1S(=O)(=O)Nc1ccccc1 76.6%, COc1ccc(CNc2ncnc3sccc23)cc1OC 50.2%, Cn1c2c(c(=O)n(C)c1=O)C(C(F)(F)F)(C(F)(F)F)N=C(c1ccc(Cl)cc1)N2 73.2%, Cc1ccccc1NC1=C/C(=N\S(=O)(=O)c2cccs2)c2ccccc2C1=O 108%, O=C1CCC2S/C(=C/Nc3ccc(C(F)(F)F)cc3)C(=O)N12 (stereo unspecified) 95.8%, CC(=O)Nc1nc(C)c(-c2csc(Nc3ccc(O)cc3)n2)s1 58.5%, O=C(COc1ccc(Br)cc1)Nc1ccc(Cc2ccncc2)cc1 64.1%, Clc1ccc(CSc2nnc(-c3ccncc3)o2)cc1 60.2%, O=c1c2c(nc3c(-c4ccc(Cl)cc4)c[nH]n13)CCC2 102%, CCN1/C(=C/c2cccc[n+]2C)Sc2ccc(OC)cc21 50.4%, CC(C)(C)OC(=O)NCC(=O)Oc1cc2oc(=O)cc(-c3ccccc3)c2cc1Cl 58%, CC1=C(CO)C(=O)OC([C@@H](C)C2CC[C@H]3C4C[C@H]5O[C@]56[C@@H](O)C=CC(=O)[C@]6(C)C4CC[C@]23C)C1 (stereo partly specified) 89.9%, Cn1c(SC2=CS(=O)(=O)c3ccccc32)nc2ccccc21 56%
